# NPR1 antag: Natriuretic polypeptide receptor (hNpr1) antagonism - Primary qHTS | Atrial natriuretic peptide receptor 1 (Homo sapiens), P16066 | actives 1.6% (n = 76,000) | HEK293 hNpr1 GloSensor cGMP, ANP-stimulated luminescence | Potency, µM (series often up to 46.3 µM), actives largely listed as inhibitors; calls by dose curve; note: nearly all actives have a fitted effect of over 60% in size
#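 Compound pre-incubated 30 min at room temperature on GloSensor-loaded HEK293 cells stably carrying hNpr1 and the pGS-40F cGMP biosensor. Stimulation uses hNppA at 0.1 nM final; luminescence is taken at baseline and 20 min post-agonist.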
# NIH3T3 tox: Cytotoxic Profiling in NIH 3T3 Cell Line of Diverse Libraries Using Quantitative High-Throughput Screening; NIH 3T3 viability, CellTiter-Glo ATP luminescence, 48-72 h; Potency, µM (series often up to 96.7 µM), usual class: inhibitors; actives 4.3% (n = 94,000); AID 1345082, 2018; note: nearly all actives have a fitted effect of over 55% in size
#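 Luminescent ATP readout (CellTiter-Glo, 10 min RT) after 48 or 72 hr compound exposure of NIH 3T3 cells seeded at 400 cells/well in 1536-well format; quantitative HTS.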
# HEK cytotox: Cytotoxic Profiling in HEK 293 Cell Line of Diverse Libraries Using Quantitative High-Throughput Screening; actives 6.6% (n = 94,000); Potency, µM (series often up to 115 µM), most hits filed as inhibitors; HEK 293 viability, ATP luminescence (CellTiter-Glo), 48-72 h; note: nearly all actives have a fitted effect of over 60% in size
#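 ATP-coupled CellTiter-Glo luminescence served as viability read-out, recorded 10 min after reagent addition at room temperature. HEK 293 cells, 250 cells/well, had been incubated with pintool-transferred compound for 48 or 72 hr at 37 degree Celsius.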
# GPT2 inhibitor: Primary qHTS assay for inhibitors of Glutamate pyruvate transaminase 2 (GPT2); actives 0.25% (n = 100,000); Recombinant GPT2, coupled pyruvate oxidase/HRP Amplex Red fluorescence; Alanine aminotransferase 2 (Homo sapiens), Q8TD30; Potency, µM (titrated, usually from 57.7 µM), actives largely listed as inhibitors; note: nearly all actives have a fitted effect of over 60% in size
# Target sequence (Q8TD30 whole entry, looked up): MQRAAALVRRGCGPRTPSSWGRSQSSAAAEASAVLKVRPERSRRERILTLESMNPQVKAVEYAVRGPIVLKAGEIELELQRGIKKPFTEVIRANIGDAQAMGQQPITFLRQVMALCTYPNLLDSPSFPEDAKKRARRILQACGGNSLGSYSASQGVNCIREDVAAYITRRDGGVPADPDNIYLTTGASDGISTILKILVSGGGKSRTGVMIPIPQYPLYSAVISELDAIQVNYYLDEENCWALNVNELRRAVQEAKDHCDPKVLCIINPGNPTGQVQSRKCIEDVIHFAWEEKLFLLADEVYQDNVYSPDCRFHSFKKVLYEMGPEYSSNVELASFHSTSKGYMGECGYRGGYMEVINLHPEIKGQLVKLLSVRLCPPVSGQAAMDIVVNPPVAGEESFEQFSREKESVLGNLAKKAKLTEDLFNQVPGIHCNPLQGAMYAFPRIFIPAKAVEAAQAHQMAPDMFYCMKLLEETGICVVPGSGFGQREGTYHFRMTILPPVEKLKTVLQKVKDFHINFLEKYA
#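 Recombinant GPT2 (10ng/uL) with 250uM a-KG and 2mM L-alanine, 30 min at room temperature, in HEPES pH 7.5 buffer. Pyruvate detected by pyruvate oxidase/HRP/Amplex Red fluorescence after 30 min in the dark; AOA (50uM) as positive control.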
# FLuc inh-1: Firefly luciferase inhibition profiling of diverse chemical library using quantitative high-throughput screening; Luciferin 4-monooxygenase (Photinus pyralis), P08659; purified P. pyralis luciferase, luminescence, biochemical; Potency, µM (series often up to 115 µM), hits mostly inhibitors; actives 2.5% (n = 76,000); note: nearly all actives have a fitted effect of over 65% in size
#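 Biochemical qHTS: compound (6-point titration) added to 10uM D-luciferin plus 10uM ATP in Tris acetate pH 7.5 buffer with Mg, Tween-20 and BSA, then purified enzyme at 10nM; light output imaged.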
# FLuc SDR no ATP: Firefly luciferase (FLuc-C-HiBiT) SDR gain of signal screen - without ATP; Purified FLuc-C-HiBiT, Nano-Glo HiBiT luminescence, no ATP; AID 1963318, 2024; actives 7.8% (n = 1,300); Potency, µM (highest dose often 32.7 µM), hits mostly activators; shares compounds with FLuc inh-1; note: nearly all actives have a fitted effect of over 55% in size
# FLuc SDR ATP: Firefly luciferase (FLuc-C-HiBiT) SDR gain of signal screen - plus ATP | Potency, µM (top dose mostly 32.7 µM), usual class: activators | purified FLuc-C-HiBiT + ATP, HiBiT complementation luminescence | actives 8.7% (n = 1,300) | shares compounds with FLuc inh-1;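 note: signal reports ligand binding via conformational change of the enzyme rather than luciferase catalysis; nearly all actives have a fitted effect of over 55% in size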
# FLuc inh-2: Firefly luciferase (FLuc-C-HiBiT) enzymatic inhibition screen - Functional assay | shares compounds with FLuc inh-1 | purified FLuc-C-HiBiT enzyme, luciferin luminescence | Potency, µM (titrated, usually from 32.7 µM), most hits filed as inhibitors | actives 42% (n = 1,300); note: nearly all actives have a fitted effect of over 70% in size
# Hits are given with their value; – = inactive; ? = inconclusive; · = not tested or not shown; ! = not active in a repeat. Hits are enriched below; roughly 10% of the tested compounds scored in any of these assays. Unless noted, calls come from the whole dose curve; as a rule, active = well fitted curve in the direction sought with a large enough effect; inconclusive = small, poorly fitted or top-dose-only effect, or another doubt; inactive = no such curve, though single readings can be large; an effect the other way counts as inactive or inconclusive.
SMILES,NPR1 antag,NIH3T3 tox,HEK cytotox,GPT2 inhibitor,FLuc inh-1,others
O=C1C[C@H]2CC[C@@H](CN1)N2Cc1ccc(OCc2ccccc2)cc1,?,?,?,–,11µM,FLuc SDR no ATP=–;FLuc SDR ATP=–;FLuc inh-2=?
COc1cccc(C(=O)N(C)C(C)c2cccs2)c1 (stereo unspecified),–,–,–,–,–,
CCN(CC)S(=O)(=O)c1ccc2nc(NC(=O)c3cccnc3)sc2c1,·,·,·,·,·,FLuc SDR no ATP=–;FLuc SDR ATP=–;FLuc inh-2=?
CCN1C[C@H]2CN(C)c3ccccc3[C@@H]2N(C(=O)c2ccc(C)cc2)CCC1=O,·,?,?,–,·,
COc1ccc(CCNC(=O)C2CCCN(c3nccc(Nc4ccccc4F)n3)C2)cc1 (stereo unspecified),·,?,?,–,·,
Cn1c(CNC(=O)C2(Cc3ccccc3)CCCCC(=O)N2)nc2ccccc21 (stereo unspecified),–,?,?,–,–,
CCn1cc(-c2ccc(C)cc2)cc1C(=O)O,–,–,?,–,?,FLuc SDR no ATP=–;FLuc SDR ATP=–;FLuc inh-2=–
CCN1c2cc(C(=O)Nc3cccc(OC)c3)ccc2C(=O)N2CCCC21 (stereo unspecified),–,–,?,–,–,
CC1=C[C@@H](CNS(=O)(=O)c2ccccc2)[C@H](C(C)C)C[C@H]1CC(=O)NCc1ccccn1,–,?,–,–,–,
Cc1ccc(-c2cc3c(=O)n(CCNC(=O)c4ccc(N(C)C)cc4)ccn3n2)c(C)c1,–,–,?,–,2.5µM,FLuc SDR no ATP=–;FLuc SDR ATP=–;FLuc inh-2=?
Cc1ccc(-c2cc3c(=O)n(CCNC(=O)c4nn(C)c5ccccc45)ccn3n2)c(C)c1,–,?,?,–,1.4µM,FLuc SDR no ATP=?;FLuc SDR ATP=?;FLuc inh-2=1.6µM
COc1ccc(Cc2nnc3ccc(C(=O)NCCc4ccc(Cl)cc4)cn23)cc1,·,?,89µM,–,·,
COc1ccc(NC(=O)O[C@@H]2CO[C@H]3[C@@H]2OC[C@@H]3NC(=O)Nc2cccc(C#N)c2)cc1,–,–,–,–,–,
CC(C)C(=O)N1CCC2(CC1)OC(=O)N(Cc1ccccc1)C2(C)c1ccccc1 (stereo unspecified),–,10µM,?,–,–,
COCCNC(=O)[C@H]1C[C@H](Oc2ccccc2)CN1C(=O)c1cccc(OC)c1,–,–,–,–,–,
CC(=O)Nc1cccc(C(=O)NCCn2ccn3nc(-c4ccc(C)cc4C)cc3c2=O)c1,–,?,40µM,–,5µM,FLuc SDR no ATP=–;FLuc SDR ATP=?;FLuc inh-2=9.9µM
Cc1ccc(-c2cc3c(=O)n(CCNC(=O)Cc4ccsc4)ccn3n2)c(C)c1,–,?,?,–,8.9µM,FLuc SDR no ATP=?;FLuc SDR ATP=?;FLuc inh-2=6.2µM
C=CCN1C[C@H]2COc3c(OCC)cccc3[C@H]2N(C(=O)OC)CCC1=O,·,?,–,·,·,
COC[C@@H]1CCCN1CCC(=O)Nc1ccc(C(=O)OC)cc1,–,–,–,–,–,
COCCNC(=O)C[C@@H]1C[C@H]2O[C@H](CN)[C@@H](O)[C@H]2O1,–,–,–,–,–,
CC(C)NC(=O)N1CCC(C(=O)N2CCCC(c3nc4ncccc4[nH]3)C2)CC1 (stereo unspecified),·,–,–,–,·,
O=C(c1cc2ccc3cccnc3c2[nH]1)N1CCCCC1,·,·,·,·,·,FLuc SDR no ATP=11µM;FLuc SDR ATP=?;FLuc inh-2=1.6µM

# Screening results (PubChem)
